Rows were chosen to be rich in hits. Some 3.7% of all compounds tested hit in one or more screens of this group.
S2 tox – viability counter-screen for ATXN expression inhibitors; S2 cells (HEK-293 line with an ATXN2-luciferase reporter) viability, CellTiter-Fluor protease fluorescence, 24 h; Potency, µM (doses to about 56.7 µM), most hits filed as cytotoxic; 400,000 tested, 0.49% active; AID 651635; also: nearly all actives have a fitted effect of over 40% in size
ATXN2 expr inh – inhibitors of ATXN2 expression. HEK-293 ATXN2-luciferase reporter, luminescence, 24 h. Potency, µM (highest dose often 57 µM), inactives show top-dose activity change, negative = inhibition, usual class: inhibitors. 360,000 tested, 0.72% active; also: % is scaled to controls: 0 for no effect and ±100 for the full control effect; nearly all actives have a fitted effect of over 55% in size
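qHTS (up to 57 uM final) was run with 24 h compound exposure of reporter cells at 37 °C. Each well was multiplexed: SteadyGlo luminescence measured ATXN2-luciferase expression after a fluorogenic Gly-Phe-AFC viability readout (25 uM final).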
TGFb inhibitor – inhibitors of TGF-b signaling; HepG2 CAGA-GFP TGF-b/SMAD3 reporter, GFP fluorescence, 18 h; TGF-beta stimulated, 500 pg/mL final; Potency, µM (highest dose often 46.1 µM), without a hit: top-dose activity, negative = inhibition, hits mostly inhibitors; 410,000 tested, 1.2% active; also: % is scaled to controls: 0 for no effect and ±100 for the full control effect; nearly all actives have a fitted effect of over 65% in size
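Cell-based qHTS in HEPG2 carrying a CAGA-GFP Smad reporter; compounds added before 500 pg/mL final TGF-beta, 18 h incubation at 37 degrees C, GFP fluorescence quantified per cell by imaging cytometry.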
HepG2 tox – HepG2 cytotoxicity, counter-screen for TGF-b inhibitors; Potency, µM (titrated, usually from 46.1 µM), inactives show at the highest dose activity change, negative = cytotoxicity, actives largely listed as cytotoxic; HepG2 CAGA-GFP viability, ATP luminescence, 18 h; 410,000 tested, 0.76% active; AID 588856
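HepG2 CAGA-GFP cells (1000/well, DMEM with 1% FBS) received compound, then TGF-beta at 500 pg/mL final, and were incubated 18 hours at 37 degrees C. Viability was read by CellTiter-Glo luminescence. Media-only wells were set as complete cell-killing and DMSO as no toxicity.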
GLP-1R inv ag – GLP-1 receptor (human) inverse agonism. P43220. HEK293 GLP-1R CRE-luciferase, luminescence, 24 h; GLP-1R form is constitutively active. Potency, µM (highest dose often 38.3 µM), without a hit: top-dose activity change, negative = inhibition, actives largely listed as inhibitors. 410,000 tested, 1.6% active; also: % is scaled to controls: 0 for no effect and ±100 for the full control effect; nearly all actives have a fitted effect of over 55% in size
Target sequence (P43220 whole entry, looked up): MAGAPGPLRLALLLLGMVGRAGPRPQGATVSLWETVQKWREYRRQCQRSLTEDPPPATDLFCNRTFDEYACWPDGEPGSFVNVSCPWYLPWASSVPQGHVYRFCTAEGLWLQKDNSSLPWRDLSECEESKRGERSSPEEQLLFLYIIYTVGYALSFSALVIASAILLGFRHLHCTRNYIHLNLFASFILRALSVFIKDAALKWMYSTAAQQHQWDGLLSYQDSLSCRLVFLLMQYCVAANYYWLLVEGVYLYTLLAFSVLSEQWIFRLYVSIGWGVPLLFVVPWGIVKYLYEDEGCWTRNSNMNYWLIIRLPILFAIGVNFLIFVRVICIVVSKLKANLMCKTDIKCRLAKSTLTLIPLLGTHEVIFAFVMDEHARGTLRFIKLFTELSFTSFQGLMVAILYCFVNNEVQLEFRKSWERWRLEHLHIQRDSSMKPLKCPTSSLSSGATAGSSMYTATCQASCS
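HEK293 cells stably co-expressing a cAMP-responsive luciferase reporter and constitutively active GLP-1R were seeded, incubated 12 h, then exposed to compounds for 24 h at 37 C. Luminescence was read 12 min after detection reagent; inverse agonists lower signal.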
GLP-1R agonist – activates the human GLP-1 receptor. 380,000 tested, 0.007% active. AID 624172. Potency, µM (doses to about 45.6 µM), inactives show at the top dose activation, most hits filed as activators. HEK293 GLP-1R CRE-luciferase, luminescence, 4-6 h; cells express a hypersensitive GLP-1R form. P43220; also: % of control where 0% means no effect
Numbers without * were called inactive; i = inactive; ? = inconclusive; / = no result given. Calls follow the shape of the dose curve; as a rule, active = well fitted curve in the direction sought with a large enough effect; inconclusive = small, poorly fitted or top-dose-only effect, or another doubt; inactive = no such curve, though single readings can be large; an effect the other way counts as inactive or inconclusive. Potency is read from the fitted curve at half-maximal effect.

SMILES	S2 tox	ATXN2 expr inh	TGFb inhibitor	HepG2 tox	GLP-1R inv ag	GLP-1R agonist
O=C(NNC1=C(C(=O)C(F)(F)F)CCC1)c1ccccc1O	i	-27%	?	-78%	2.8µM*	-1%
CC(=O)Nc1ccc(SCC(CC(C)C)N2CCN(CCc3ccccc3)CCC2=O)cc1 (stereo not drawn)	/	/	?	-6%	/	/
COc1ccc(-c2cccc(CCC(=O)N3CCN(c4cc(C)ccc4C)CC3)c2)cc1	i	-11%	?	-11%	?	-3%
Cc1cccc(C(=O)N2CCC(=O)N(C(COCc3cccc(C(F)(F)F)c3)Cc3ccccc3)CC2)c1 (stereo not drawn)	32µM*	0%	?	-56%	?	-3%
O=NCc1ccc([N+](=O)[O-])o1	/	/	/	/	/	0%
COc1ccc(CN(C)C(=O)c2cc(-c3ccccc3)nc3ccc(C)cc23)c(OC)c1	?	/	1%	2%	5.6µM*	0%
CCN(CC)S(=O)(=O)c1ccc2oc(C(=O)NC3CCCc4ccccc43)c(C)c2c1 (stereo not drawn)	i	-16%	-10%	-27%	8.9µM*	1%
C/C(=N\NC(=O)c1c(Cl)cnn1C)c1ccc(NC(=O)c2ccncc2)cc1	i	-22%	4%	10µM*	-7%	12%
O=C(CCCl)NCCc1ccccc1	i	9%	/	/	/	/
CCCCn1c(=N)n(CCOc2ccccc2OC)c2ccccc21	/	/	10µM*	-59%	?	/
CCC(=O)NC(c1ccco1)c1cc(Cl)c2cccnc2c1OC (stereo not drawn)	i	1%	?	-3%	/	-4%
COc1cccc(C(=O)Nc2ccc(NC(=O)C3CCCCC3)nc2)c1	i	-19%	1%	4%	?	7%
CC[C@H](C(=O)[C@H](C)[C@H](O)[C@H](C)CCc1ccc(C)c(O)c1C(=O)O)[C@H]1O[C@](CC)([C@@H]2CC[C@@](O)(CC)[C@H](C)O2)C[C@H]1C	11µM*	/	/	/	/	/
O=C(N/N=C/c1cc2c(cc1Br)OCO2)c1ccccn1	i	23%	1%	-14%	-1%	1%
CCOC(=O)C(=O)c1csc(NC=O)n1	i	12%	/	/	/	/
CCCCCCCCCCCCCCCC[n+]1ccc(C)c2ccccc21	/	/	7.1µM*	11µM*	/	/
COC(=O)c1ccccc1NC(=O)CSc1nc2ccccc2nc1Cc1ccccc1OC	i	15%	28%	6%	14%	7%
COc1cc(-c2cc3nc(NCc4cccc(Cl)c4)ccn3n2)cc(OC)c1OC	?	13µM*	?	-56%	?	-5%
CCN(CC)c1cc(C)c2cc(NC(=O)/C=C/c3ccccc3Cl)ccc2n1	/	28µM*	?	-81%	?	2%
COC(=O)c1ccc(C(=O)N2CCc3c(C(=O)NC(C)c4ccco4)c(OC)cc(=O)n3CC2)cc1 (stereo not drawn)	i	/	/	/	/	/
CN(C)c1ccc(/C=C/c2ccnc3ccccc23)cc1	/	/	0%	-34%	/	/
CN(C1=C(NC(=O)c2ccc(Cl)cc2)C(=O)c2ccccc2C1=O)c1ccccc1	?	?	13µM*	-53%	?	-8%
Cc1c2cnn(CC(=O)N3CCN(c4ccccc4)CC3)c(=O)c2c(C)n1Cc1ccc(F)cc1	/	/	-17%	-12%	9%	/
Cc1ccc2[nH]c3c(c2c1)CN(C(=O)CN1CC(C)OC(C)C1)CC3 (stereo not drawn)	?	2%	67%	-3%	-29%	6%
CC1(C)C([N+](=O)[O-])C(c2ccccc2O)NC(c2ccccc2O)C1[N+](=O)[O-] (stereo not drawn)	i	3%	?	0%	10µM*	6%
SMILES	S2 tox	ATXN2 expr inh	TGFb inhibitor	HepG2 tox	GLP-1R inv ag	GLP-1R agonist
COc1ccc2c(c1)OC(C)CN(CCNC(=O)c1csc(-c3cccs3)n1)C2 (stereo not drawn)	i	/	/	/	/	/
C#CCC(Cc1cnc2nc(N)nc(N)c2n1)c1ccc(C(=O)N[C@@H](CCC(=O)O)C(=O)O)cc1 (stereo partly drawn)	?	0.54µM*	/	/	/	6%
Cc1ccc(N=Nc2c(C)[nH]n(C(N)=S)c2=O)cc1C	i	123%	-5%	-2%	0.5µM*	-4%
COCCN(Cc1ccccc1)C(=O)c1cccc(S(=O)(=O)N2CCN(c3ccccc3)CC2)c1	i	-30%	-26%	0%	10µM*	10%
O=C(CCCN1C(=O)/C(=C\c2cccc(Br)c2)SC1=S)Nc1cccnc1	?	?	11µM*	-35%	?	-3%
Cc1cc(C)c2nc(NNC(=O)c3ccc(S(=O)(=O)N4CCCCC4)cc3)sc2c1	i	?	?	-20%	?	1%
Cc1cnc(C)c(-c2cccc3c2OC(CNC(=O)C2(c4ccc(Cl)cc4)CC2)C3)n1 (stereo not drawn)	i	/	/	/	/	/
O=C(c1cnn2ccccc12)N(Cc1ccco1)C1CCCC1	i	-10%	?	-1%	3.5µM*	18%
Cc1cc(C)cc(OC(C)C(=O)Nc2nonc2-c2ccc(Br)cc2)c1 (stereo not drawn)	?	?	16µM*	-56%	?	/
CCc1ccc2[nH]c(=O)c(CN(CCN(C)C)C(=O)Nc3ccccc3)cc2c1	?	-9%	26%	-13%	8.9µM*	3%
O=C(NCc1cccc(C(F)(F)F)c1)C1CC(c2ccccc2[N+](=O)[O-])=NO1 (stereo not drawn)	i	15%	-3%	-6%	?	-1%
COC(=O)N1C(=O)[C@](CC(C)C)(c2ccccc2)N1C(=O)OC	?	2%	8.9µM*	-61%	-1%	-4%
O=C(OCC(=O)C12CC3CC(CC(C3)C1)C2)c1ccc(O)cc1O	i	14%	?	-64%	11µM*	23%
CS(=O)(=O)c1ccc2nc(NC(=O)c3ccc(NS(=O)(=O)c4ccc(F)c(F)c4)cc3)sc2c1	i	/	?	-1%	-19%	3%
Oc1ccc(N=Nc2c(O)ccc3ccccc23)cc1	?	-14%	?	14µM*	-2%	-3%
Cc1cc2ccccc2cn1	/	/	-11%	-28%	/	/
C=C(C)C(O)Cc1c(OC)ccc(C(=O)/C=C/c2ccc(O)cc2)c1O (stereo not drawn)	?	-33%	-19%	-31%	?	3%
CC[N+]1(CC(=O)c2ccc(OC)cc2)CCCCC1	/	/	5%	7%	/	/
C#CCOCCOCCOCCNc1nc(N2CCN(C(=O)CCCCCCCCCCNC(=O)[C@H]([C@@H](C)CC)n3cc(CCCCCN)nn3)CC2)nc(N2CCN(C(=O)CCCCCCCCCCNC(=O)[C@H](CCCCN)n3cc(CCCC(=O)O)nn3)CC2)n1	?	?	7.1µM*	-68%	8%	1%
COc1ccc(C2C(C(N)=O)=C(C)Nc3nc(SCc4ccccc4Cl)nn32)cc1OC (stereo not drawn)	i	8%	10%	-13%	14%	1%
CC(O)CNCCCCOc1ccc(OCc2ccccc2)cc1 (stereo not drawn)	/	4%	9%	-2%	14µM*	-1%

Compound activity: PubChem BioAssay, National Center for Advancing Translational Sciences (NCATS)
